# Data from PubChem BioAssay (NCI).
# The panel holds about 79,000 compounds, 15% with a hit somewhere; the sample as a whole holds those more often. A number with no mark means an inactive call. The source made the active and inactive calls. No stated cut-off is given here; in the data, active means growth inhibition above about 70%; inactive means the rest.
# How the values were obtained:
# [1] = NCI Yeast Anticancer Drug Screen. Data for the rad52 strain (AID 147);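 further: 0% = growth of vehicle-treated control cultures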; conditions: S. cerevisiae rad52 mutant growth inhibition, stronger effect = higher value
# In short: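 DNA repair-defective yeast; compound exposure; growth scored against vehicle controls.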
# [2] = NCI Yeast Anticancer Drug Screen. Data for the wt1 strain (AID 149);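 further: 0% = growth of vehicle-treated wt1 cultures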; conditions: S. cerevisiae wt1 strain (SPY 50644) growth inhibition, stronger effect = higher value
# In short: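 Vehicle-normalised growth inhibition; strain wt1; compound exposure.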
# [3] = NCI Yeast Anticancer Drug Screen. Data for the rad50EPP+ strain (AID 151);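 further: 0% = growth of vehicle-treated control cultures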; conditions: S. cerevisiae rad50 mutant strain, stronger effect = higher value
# In short: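 rad50EPP+ yeast treated with test compounds. Readout: growth vs vehicle control.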
# [4] = NCI Yeast Anticancer Drug Screen. Data for the mgt1 strain (AID 153); conditions: S. cerevisiae mgt1 mutant growth inhibition, stronger effect = higher value
# In short: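 Growth inhibition relative to vehicle controls was scored for the mgt1 yeast strain after compound exposure.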
# [5] = NCI Yeast Anticancer Drug Screen. Data for the rad50 strain (AID 155);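 further: 0% = growth of vehicle-only cultures of the same strain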; conditions: S. cerevisiae rad50 strain growth inhibition, stronger effect = higher value
# In short: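 A DNA repair-deficient yeast mutant serves as the test organism; compound-induced growth inhibition is calculated against vehicle-treated cells.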
# [6] = NCI Yeast Anticancer Drug Screen. Data for the mec2-1 strain (AID 157); conditions: S. cerevisiae mec2-1 strain, stronger effect = higher value
# In short: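 Growth inhibition is read against vehicle-treated controls after compound exposure of the mec2-1 yeast strain, which is defective in DNA damage repair or cell cycle control.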
# [7] = NCI Yeast Anticancer Drug Screen. Data for the rad14 strain (AID 159);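 further: 0% = growth of vehicle-treated control cultures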; conditions: S. cerevisiae rad14 strain growth inhibition, stronger effect = higher value
# In short: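 Vehicle-treated cultures served as the baseline for growth inhibition of a DNA repair-mutant yeast strain exposed to each compound.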
# [8] = NCI Yeast Anticancer Drug Screen. Data for the sgs1 mgt1 strain (AID 161);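 further: 0% = growth of cultures given vehicle only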; conditions: S. cerevisiae sgs1 mgt1 strain, stronger effect = higher value
# In short: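 Percent growth inhibition was derived by comparing compound-exposed mutant yeast with vehicle-exposed cultures. The strain carries alterations in DNA damage repair.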
# [9] = NCI Yeast Anticancer Drug Screen. Data for the cln2 rad14 strain (AID 165);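 further: 0% = growth equal to vehicle treated cultures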; conditions: S. cerevisiae cln2 rad14 strain, stronger effect = higher value
# In short: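 Growth inhibition, relative to vehicle-treated controls, is the read-out. The test organism is a yeast strain with defined genetic alterations, cln2 rad14.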
# [10] = NCI Yeast Anticancer Drug Screen. Data for the bub3 strain (AID 167); conditions: S. cerevisiae bub3 mutant strain, stronger effect = higher value
# In short: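 Inhibition values come from growth of compound-treated mutant yeast normalised to vehicle-treated controls.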
# [11] = NCI Yeast Anticancer Drug Screen. Data for the wt2 strain (AID 169);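 further: 0% = growth of vehicle-treated yeast cultures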; conditions: S. cerevisiae wt2 strain growth inhibition, stronger effect = higher value
# In short: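 Compound exposure of yeast; growth compared with vehicle controls; inhibition reported.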
# [12] = NCI Yeast Anticancer Drug Screen. Data for the mlh1 strain (AID 171);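 further: 0% = growth of vehicle-treated control cultures of the same strain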; conditions: S. cerevisiae mlh1 strain growth inhibition, stronger effect = higher value
# In short: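 Compounds are applied to a genetically altered yeast strain, and its growth is compared with that of vehicle-treated cultures to give percent inhibition.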
# [13] = NCI Yeast Anticancer Drug Screen. Data for the sgs1 strain (AID 173);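 further: 0% = growth of vehicle-only control cultures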; conditions: S. cerevisiae sgs1 mutant, stronger effect = higher value
# In short: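 Compounds applied to genetically altered yeast; growth compared with vehicle-treated cultures to give % inhibition.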
# [14] = NCI Yeast Anticancer Drug Screen. Data for the mlh1 rad18 strain (AID 175); conditions: S. cerevisiae mlh1 rad18 strain growth inhibition, stronger effect = higher value
# In short: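 Cells of a genetically altered yeast strain, deficient in DNA damage repair, were treated with compound. Their growth was then compared with that of vehicle-treated cultures to give inhibition.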
# [15] = NCI Yeast Anticancer Drug Screen. Data for the rad18 strain (AID 177); conditions: S. cerevisiae rad18 mutant growth inhibition, stronger effect = higher value
# In short: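 Compounds are applied to a repair-deficient yeast strain, and growth is compared with that of vehicle-treated cultures to give percent inhibition.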
# [16] = at 5.0 µM (retest, dose inferred, filed as 0.5)
# [17] = at 50.0 µM (retest, dose inferred, filed as 5.0)
smiles,measurement,setting,value
CN1C(=O)C(CC(=O)O)NC1=S (stereo not drawn),growth inhibition,[1]; at 1.2 µM,0%
same,growth inhibition,[1]; at 3.7 µM,0%
same,growth inhibition,[1]; at 11.0 µM,-1%
same,growth inhibition,[1]; at 33.0 µM,6%
same,growth inhibition,[1]; at 100.0 µM,22%
same,growth inhibition,[2]; at 1.2 µM,-2%
same,growth inhibition,[2]; at 3.7 µM,-2%
same,growth inhibition,[2]; at 11.0 µM,1%
same,growth inhibition,[2]; at 33.0 µM,3%
same,growth inhibition,[2]; at 100.0 µM,11%
same,growth inhibition,[3]; at 1.2 µM,-1%
same,growth inhibition,[3]; at 3.7 µM,-3%
same,growth inhibition,[3]; at 11.0 µM,-2%
same,growth inhibition,[3]; at 33.0 µM,-10%
same,growth inhibition,[3]; at 100.0 µM,-5%
same,growth inhibition,[4]; at 1.2 µM,-3%
same,growth inhibition,[4]; at 3.7 µM,-2%
same,growth inhibition,[4]; at 11.0 µM,1%
same,growth inhibition,[4]; at 33.0 µM,21%
same,growth inhibition,[4]; at 100.0 µM,27%
same,growth inhibition,[5]; at 1.2 µM,-1%
same,growth inhibition,[5]; at 3.7 µM,-2%
same,growth inhibition,[5]; [16],20%
same,growth inhibition,[5]; at 11.0 µM,2%
same,growth inhibition,[5]; at 33.0 µM,9%
same,growth inhibition,[5]; [17],14%
same,growth inhibition,[5]; at 50.0 µM,61.9%
same,growth inhibition,[5]; at 100.0 µM,25%
same,growth inhibition,[6]; at 1.2 µM,1%
same,growth inhibition,[6]; at 3.7 µM,3%
same,growth inhibition,[6]; [16],2%
same,growth inhibition,[6]; at 11.0 µM,4%
same,growth inhibition,[6]; at 33.0 µM,15%
same,growth inhibition,[6]; [17],27%
same,growth inhibition,[6]; at 50.0 µM,33.9%
same,growth inhibition,[6]; at 100.0 µM,47%
same,growth inhibition,[7]; at 1.2 µM,0%
same,growth inhibition,[7]; at 3.7 µM,0%
same,growth inhibition,[7]; at 11.0 µM,-1%
same,growth inhibition,[7]; at 33.0 µM,16%
same,growth inhibition,[7]; at 100.0 µM,39%
same,growth inhibition,[8]; [16],-1%
same,growth inhibition,[8]; [17],17%
same,growth inhibition,[8]; at 50.0 µM,58.2%
same,growth inhibition,[9]; [16],-10%
same,growth inhibition,[9]; [17],12%
same,growth inhibition,[9]; at 50.0 µM,2.1%
same,growth inhibition,[10]; at 1.2 µM,-4%
same,growth inhibition,[10]; at 3.7 µM,-7%
same,growth inhibition,[10]; [16],-10%
same,growth inhibition,[10]; at 11.0 µM,-3%
same,growth inhibition,[10]; at 33.0 µM,3%
same,growth inhibition,[10]; [17],2%
same,growth inhibition,[10]; at 50.0 µM,65.8%
same,growth inhibition,[10]; at 100.0 µM,43%
same,growth inhibition,[11]; at 1.2 µM,-2%
same,growth inhibition,[11]; at 3.7 µM,0%
same,growth inhibition,[11]; at 11.0 µM,3%
same,growth inhibition,[11]; at 33.0 µM,7%
same,growth inhibition,[11]; at 100.0 µM,20%
same,growth inhibition,[12]; at 1.2 µM,-2%
same,growth inhibition,[12]; at 3.7 µM,0%
same,growth inhibition,[12]; at 11.0 µM,4%
same,growth inhibition,[12]; at 33.0 µM,11%
same,growth inhibition,[12]; at 100.0 µM,46%
same,growth inhibition,[13]; at 1.2 µM,0%
same,growth inhibition,[13]; at 3.7 µM,5%
same,growth inhibition,[13]; at 11.0 µM,9%
same,growth inhibition,[13]; at 33.0 µM,24%
same,growth inhibition,[13]; at 100.0 µM,70% (active)
same,growth inhibition,[14]; [16],-11%
same,growth inhibition,[14]; [17],62%
same,growth inhibition,[14]; at 50.0 µM,25.7%
same,growth inhibition,[15]; at 1.2 µM,1%
same,growth inhibition,[15]; at 3.7 µM,0%
same,growth inhibition,[15]; at 11.0 µM,-9%
same,growth inhibition,[15]; at 33.0 µM,15%
same,growth inhibition,[15]; at 100.0 µM,45%
O=S(=O)(NNc1ccccc1)c1ccccc1,growth inhibition,[1]; at 1.2 µM,-1%
same,growth inhibition,[1]; at 3.7 µM,4%
same,growth inhibition,[1]; at 11.0 µM,15%
same,growth inhibition,[1]; at 33.0 µM,62%
same,growth inhibition,[1]; at 100.0 µM,97% (active)
same,growth inhibition,[2]; at 1.2 µM,-1%
same,growth inhibition,[2]; at 3.7 µM,-1%
same,growth inhibition,[2]; at 11.0 µM,4%
same,growth inhibition,[2]; at 33.0 µM,11%
same,growth inhibition,[2]; at 100.0 µM,45%
same,growth inhibition,[3]; at 1.2 µM,-1%
same,growth inhibition,[3]; at 3.7 µM,1%
same,growth inhibition,[3]; at 11.0 µM,14%
same,growth inhibition,[3]; at 33.0 µM,71% (active)
same,growth inhibition,[3]; at 100.0 µM,94% (active)
same,growth inhibition,[4]; at 1.2 µM,-3%
same,growth inhibition,[4]; at 3.7 µM,-1%
same,growth inhibition,[4]; at 11.0 µM,8%
same,growth inhibition,[4]; at 33.0 µM,14%
same,growth inhibition,[4]; at 100.0 µM,82% (active)
same,growth inhibition,[5]; at 1.2 µM,4%
same,growth inhibition,[5]; at 3.7 µM,18%
same,growth inhibition,[5]; [16],-20%
same,growth inhibition,[5]; at 11.0 µM,27%
same,growth inhibition,[5]; at 33.0 µM,60%
same,growth inhibition,[5]; [17],16%
same,growth inhibition,[5]; at 50.0 µM,73.5% (active)
same,growth inhibition,[5]; at 100.0 µM,95% (active)
same,growth inhibition,[6]; at 1.2 µM,-6%
same,growth inhibition,[6]; at 3.7 µM,-5%
same,growth inhibition,[6]; [16],-12%
same,growth inhibition,[6]; at 11.0 µM,-3%
same,growth inhibition,[6]; at 33.0 µM,26%
same,growth inhibition,[6]; [17],15%
same,growth inhibition,[6]; at 50.0 µM,19.1%
same,growth inhibition,[6]; at 100.0 µM,92% (active)
same,growth inhibition,[7]; at 1.2 µM,-2%
same,growth inhibition,[7]; at 3.7 µM,3%
same,growth inhibition,[7]; at 11.0 µM,8%
same,growth inhibition,[7]; at 33.0 µM,18%
same,growth inhibition,[7]; at 100.0 µM,44%
same,growth inhibition,[8]; [16],0%
same,growth inhibition,[8]; [17],9%
same,growth inhibition,[8]; at 50.0 µM,36.6%
same,growth inhibition,[9]; [16],-44%
same,growth inhibition,[9]; [17],-3%
same,growth inhibition,[9]; at 50.0 µM,16.1%
same,growth inhibition,[10]; at 1.2 µM,-4%
same,growth inhibition,[10]; at 3.7 µM,-7%
same,growth inhibition,[10]; [16],-4%
same,growth inhibition,[10]; at 11.0 µM,1%
same,growth inhibition,[10]; at 33.0 µM,45%
same,growth inhibition,[10]; [17],23%
same,growth inhibition,[10]; at 50.0 µM,11.7%
same,growth inhibition,[10]; at 100.0 µM,93% (active)
same,growth inhibition,[11]; at 1.2 µM,-2%
same,growth inhibition,[11]; at 3.7 µM,-1%
same,growth inhibition,[11]; at 11.0 µM,2%
same,growth inhibition,[11]; at 33.0 µM,16%
same,growth inhibition,[11]; at 100.0 µM,67%
same,growth inhibition,[12]; at 1.2 µM,-5%
same,growth inhibition,[12]; at 3.7 µM,-3%
same,growth inhibition,[12]; at 11.0 µM,-2%
same,growth inhibition,[12]; at 33.0 µM,14%
same,growth inhibition,[12]; at 100.0 µM,74% (active)
same,growth inhibition,[13]; at 1.2 µM,-1%
same,growth inhibition,[13]; at 3.7 µM,-1%
same,growth inhibition,[13]; at 11.0 µM,6%
same,growth inhibition,[13]; at 33.0 µM,34%
same,growth inhibition,[13]; at 100.0 µM,90% (active)
same,growth inhibition,[15]; at 1.2 µM,-1%
same,growth inhibition,[15]; at 3.7 µM,3%
same,growth inhibition,[15]; at 11.0 µM,22%
same,growth inhibition,[15]; at 33.0 µM,47%
same,growth inhibition,[15]; at 100.0 µM,91% (active)
